Data taken from PubChem BioAssay (NCI).
This is part of a sample that, as a whole, favours compounds with a hit. Of some 83,000 tested, about 20% had one in any assay.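 Assay: single dose, 48 h. Readout: percent growth (0 = no net growth; negative = cell death). Active: <10.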 Values without a mark were called inactive. The source made the active and inactive calls.

What was measured:
Assay in all cases: NCI-60 one-dose screen, 48 h (100 = growth as untreated, 0 = no growth, -100 = all killed)
Conditions in all cases: 10 µM unless noted
SR leukemia = system: SR leukemia
RPMI-8226 leukemia = system: RPMI-8226 leukemia
OVCAR-8 ovarian = system: OVCAR-8 ovarian
OVCAR-5 ovarian = system: OVCAR-5 ovarian
OVCAR-4 ovarian = system: OVCAR-4 ovarian
SK-OV-3 ovarian = system: SK-OV-3 ovarian
IGROV1 ovarian = system: IGROV1 ovarian
OVCAR-3 ovarian = system: OVCAR-3 ovarian
HS 578T breast = system: HS 578T breast
NCI/ADR-RES ovarian = system: NCI/ADR-RES ovarian

Compound	growth (SR leukemia)	growth (RPMI-8226 leukemia)	growth (OVCAR-8 ovarian)	growth (OVCAR-5 ovarian)	growth (OVCAR-4 ovarian)	growth (SK-OV-3 ovarian)	growth (IGROV1 ovarian)	growth (OVCAR-3 ovarian)	growth (HS 578T breast)	growth (NCI/ADR-RES ovarian)
COCc1cnccc1NC1CCCCCC1	101%	104%	96.3%	108%	98.6%	111%	110%	102%	96%	100%
CCN(CC)CCOc1ccc(NC(=O)C(C(C)C)N2C(=O)/C(=C/c3ccc(Br)cc3)SC2=S)cc1 (stereo not given)	-42% (active)	19.5%	25.6%	66.4%	70.5%	113%	82.2%	94%	84.2%	80%
COc1cc2c(c(O)c1Br)C(=O)c1c(O)cc(C[C@H](C)O)cc1[C@H]2[C@H]1c2cc(C[C@H](C)O)cc(O)c2C(=O)c2c1cc(OC)c(Br)c2O	-5.41% (active)	9.04% (active)	10.4%	0.764% (active)	11.5%	8.82% (active)	2.65% (active)	-27.4% (active)	9.13% (active)	56.3%
COc1ccc(-c2nc3sccn3c2/C=C/C(=O)c2ccc3c(c2)OCO3)cc1	41.4%	10.5%	80.9%	108%	46.1%	170%	85.1%	84.8%	96.9%	75.7%
O=C(CNCCN1CCOCC1)N1c2cccc3cccc(c23)N(C(=O)CNCCN2CCOCC2)C1c1cn(-c2ccccc2)nc1-c1cccc([N+](=O)[O-])c1	-19.4% (active)	44.8%	88.3%	107%	90.7%	109%	74.3%	93.6%	69.1%	87.7%
CN(C)c1ccc(C2C(C#N)=C(/N=C/c3ccccc3)Oc3c2ccc2ccccc32)cc1 (stereo not given)	17.7%	70.6%	89.6%	99.5%	97.4%	66.8%	49.8%	43.7%	66.7%	54.4%
Clc1ccc(-c2ccc(CNCC3CCNCC3)o2)c(-c2ccccc2)c1	-60.9% (active)	-54.4% (active)	-66.9% (active)	-90.6% (active)	-38.2% (active)	45.4%	-64% (active)	-79.9% (active)	-49.8% (active)	-32.5% (active)
CC[C@]12C=CCN3CC[C@@]4(c5cc(NC(=O)CCC(=O)O[C@H]6CC[C@H]7[C@@H]8CCC9=CC(=O)CC[C@@H]9[C@H]8CC[C@]67C)c(OC)cc5N(C)[C@H]4[C@@](O)(C(=O)OC)[C@@H]1OC(C)=O)[C@@H]32	40%	54.6%	75.6%	96.1%	67%	104%	61.6%	80.8%	73.9%	80.1%
C[C@H]1[C@H](C)CC[C@]2(C(=O)Nc3ccc4ncccc4c3)CC[C@]3(C)C(=CC[C@@H]4[C@@]5(C)CCCNC(C)(C)[C@@H]5CC[C@]43C)[C@H]12	-49.2% (active)	-42.3% (active)	-80.5% (active)	74.9%	27.8%	103%	-73.3% (active)	-45.1% (active)	-53.3% (active)	-48.6% (active)
CN1CCN(C(=O)[C@]23CCC(C)(C)C[C@H]2C2=CC[C@@H]4[C@@]5(C)C/C(=C/c6cccnc6)C(=O)C(C)(C)[C@@H]5CC[C@@]4(C)[C@]2(C)CC3)CC1	15.5%	19.1%	54%	100%	58.1%	83.8%	85.6%	52.7%	54.2%	59.1%
CCOC(=O)CCN(CC(C)C)C(=S)Nc1ccccc1	97.1%	115%	102%	100%	112%	130%	102%	124%	117%	105%
COc1cc(OC)cc(C(=O)C[n+]2cccc3cc[nH]c32)c1	116%	106%	103%	98.9%	99.3%	104%	94.2%	106%	101%	101%
CCCN1[C@@H]2CC[C@H]1/C(=C\c1ccc(OC)c(OC)c1)C(=O)/C2=C/c1ccc(OC)c(OC)c1	26.8%	9.06% (active)	35.5%	78.2%	46%	66.2%	56.8%	56.9%	54.2%	42%
